Reference: PubChem BioAssay (Tox21)
Values without a mark were called inactive. Results filed as inconclusive are left out. Calls of active or inactive are those of the source. Unless noted, the call rests on the fitted dose curve; in most records, active means well fitted curve in the direction sought with a large enough effect in the repeat runs; inconclusive means weak or mixed curves; inactive means no such curve, though single readings can be large; an effect the other way counts as inactive or inconclusive.

Assay: qHTS assay to identify small molecule antagonists of the estrogen related receptor (ERR) signaling pathway from Tox21 library (AID 1224848); further: nearly all actives have a fitted effect of over 50% in size; further: potency means the concentration at half of the fitted maximal effect
Details: ERR reporter cell line, luciferase antagonist mode, 18 h; series mostly up to 92.4 µM; activity, negative = inhibition: at the top concentration
Outline: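 Luciferase luminescence (ONE-Glo, 30 min room temperature) was the read-out. Cells of the NTP-supplied ERR line, 2,000 per well, were given 6 h at 37 C before compound addition in DMSO and 18 h exposure at 37 C.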
On the % scale 0 is the no-effect control and ±100 the full control effect.

SMILES | activity, negative = inhibition | Potency
CCC(C)O (stereo not given) | 0.133% | –
C=C1C(=C/C=C2\CCC[C@]3(C)[C@@H]([C@H](C)/C=C/[C@@H](O)C4CC4)CC[C@@H]23)C[C@@H](O)C[C@@H]1O | – | 13.3 µM (active)
CCN(CC)c1ccc(C(=C2C=CC(=[N+](CC)CC)C=C2)c2cc(S(=O)(=O)O)ccc2S(=O)(=O)[O-])cc1 | – | 11.9 µM (active)
O=[N+]([O-])c1cccc(S(=O)(=O)O)c1 | – | 27.7 µM (active)
Brc1c2ccccc2c(Br)c2ccccc12 | 4.96% [at 8.39 µM] | –
CCCn1cnc2c1c(=O)n(CCCCC(C)=O)c(=O)n2C | 0.649% [at 42.5 µM] | –
CCCCCCc1ccc(-c2ccc(C#N)cc2)cc1 | 2.43% | –
C#Cc1cccc(Nc2ncnc3cc(OCCOC)c(OCCOC)cc23)c1 | – | 6.68 µM (active)
C[C@H]1C[C@H]2[C@@H]3CCC4=CC(=O)C=C[C@]4(C)[C@@]3(Cl)[C@@H](O)C[C@]2(C)[C@@]1(O)C(=O)CO | – | 26.6 µM (active)
NCCCN1CCOCC1 | 7.19% | –
COc1cc(C(=O)OCCCN2CCCN(CCCOC(=O)c3cc(OC)c(OC)c(OC)c3)CC2)cc(OC)c1OC | -23.7% [at 42.5 µM] | –
COc1cc(Cl)ccc1Oc1ccc(Cl)cc1Cl | 24.6% | –
CCCCC(CC)COC(=O)CCCCCCCCC(=O)OCC(CC)CCCC (stereo not given) | 1.63% | –
CCN(CC)c1ccc2c(-c3ccccc3C(=O)O)c3ccc(=[N+](CC)CC)cc-3oc2c1 | – | 27.3 µM (active)
Cc1nn(C)c(Oc2ccccc2)c1/C=N/OCc1ccc(C(=O)OC(C)(C)C)cc1 | – | 0.0049 µM (active)
CCCCCCOC(=O)NC(=N)c1ccc(NCc2nc3cc(C(=O)N(CCC(=O)OCC)c4ccccn4)ccc3n2C)cc1 | – | 13.3 µM (active)
CCc1cc(C2=C(C(=O)O)N(c3ccccc3C(F)(F)F)S(=O)(=O)c3ccccc32)cc2c1OCO2 | – | 24.1 µM (active)

Assay: qHTS assay to identify small molecule agonists of the estrogen related receptor (ERR) signaling pathway from Tox21 library (AID 1224849; calls by dose curve; further: nearly all actives have a fitted effect of over 15% in size)
Details: ERR reporter cell line, ONE-Glo luciferase, 18 h; at 92.4 µM (top of the series) unless noted
Outline: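 Luminescent agonist read-out (One-Glo, 30-minute room-temperature incubation) following 18-hour compound treatment at 37 C of the ERR cell line, which had been plated 6 hours before dosing.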

SMILES | activity change, positive = activation
CCC(C)O (stereo not given) | 0.0918%
C=C1C(=C/C=C2\CCC[C@]3(C)[C@@H]([C@H](C)/C=C/[C@@H](O)C4CC4)CC[C@@H]23)C[C@@H](O)C[C@@H]1O | -57.7% [at 42.5 µM]
CCN(CC)c1ccc(C(=C2C=CC(=[N+](CC)CC)C=C2)c2cc(S(=O)(=O)O)ccc2S(=O)(=O)[O-])cc1 | -45.9% [at 42.5 µM]
O=[N+]([O-])c1cccc(S(=O)(=O)O)c1 | -46%
Brc1c2ccccc2c(Br)c2ccccc12 | 2.61% [at 8.39 µM]
CCCn1cnc2c1c(=O)n(CCCCC(C)=O)c(=O)n2C | 0.154% [at 42.5 µM]
CCCCCCc1ccc(-c2ccc(C#N)cc2)cc1 | 1.68%
C#Cc1cccc(Nc2ncnc3cc(OCCOC)c(OCCOC)cc23)c1 | -38.1% [at 42.5 µM]
C[C@H]1C[C@H]2[C@@H]3CCC4=CC(=O)C=C[C@]4(C)[C@@]3(Cl)[C@@H](O)C[C@]2(C)[C@@]1(O)C(=O)CO | -28.8% [at 42.5 µM]
NCCCN1CCOCC1 | 6.49%
COc1cc(C(=O)OCCCN2CCCN(CCCOC(=O)c3cc(OC)c(OC)c(OC)c3)CC2)cc(OC)c1OC | -15% [at 42.5 µM]
CCCCCCCCCCCCN1CCCCCC1=O | -23.3%
CCCCC(CC)COC(=O)CCCCCCCCC(=O)OCC(CC)CCCC (stereo not given) | 1.57%
CCN(CC)c1ccc2c(-c3ccccc3C(=O)O)c3ccc(=[N+](CC)CC)cc-3oc2c1 | -49.3%
Cc1nn(C)c(Oc2ccccc2)c1/C=N/OCc1ccc(C(=O)OC(C)(C)C)cc1 | -44.6%
CCCCCCOC(=O)NC(=N)c1ccc(NCc2nc3cc(C(=O)N(CCC(=O)OCC)c4ccccn4)ccc3n2C)cc1 | -64.4% [at 42.5 µM]
CCc1cc(C2=C(C(=O)O)N(c3ccccc3C(F)(F)F)S(=O)(=O)c3ccccc32)cc2c1OCO2 | -39.9%

Assay: qHTS RealTime-Glo MT Cell Viability Assay in HepG2 cells - 24 hour (AID 1224867); further: nearly all actives have a fitted effect of over 50% in size; further: potency means the concentration at half of the fitted maximal effect
Details: RealTime-Glo luminescence; series mostly up to 76.8 µM; activity change, negative = cytotoxicity: at the top concentration
Outline: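 qHTS, HepG2, 600 cells/well, RealTime-Glo (NanoLuc + prosubstrate) added with cells; 5 h preincubation; DMSO compound addition; 37 C; luminescence at 0/8/16/24/32/40 h.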

SMILES | activity change, negative = cytotoxicity | Potency
C/C(=C(\CCOP(=O)(O)O)SC(=O)c1ccccc1)N(C=O)Cc1cnc(C)nc1N | 1.32% [at 6.97 µM] | –
CC1=CC=C(C(C)C)CC1 | 3.45% | –
CCC(C)O (stereo not given) | -1.57% | –
C=C1C(=C/C=C2\CCC[C@]3(C)[C@@H]([C@H](C)/C=C/[C@@H](O)C4CC4)CC[C@@H]23)C[C@@H](O)C[C@@H]1O | -11% [at 35.3 µM] | –
COC(=O)c1ccc(I)cc1S(=O)(=O)NC(=O)Nc1nc(C)nc(OC)n1 | 3.32% | –
Brc1c2ccccc2cc2ccccc12 | -6.32% | –
CC(=O)NO | -2.76% [at 35.3 µM] | –
CCCC(=O)Nc1ccc(O)c(C(C)=O)c1 | 2.26% [at 35.3 µM] | –
CCCCC(=O)OCC(=O)[C@H]1[C@H](C)C[C@H]2[C@@H]3C[C@H](F)C4=CC(=O)C=C[C@]4(C)[C@@]3(F)[C@@H](O)C[C@@]21C | -8.6% [at 35.3 µM] | –
CCN(CC)c1ccc(C(=C2C=CC(=[N+](CC)CC)C=C2)c2cc(S(=O)(=O)O)ccc2S(=O)(=O)[O-])cc1 | 2.35% [at 35.3 µM] | –
O=[N+]([O-])c1cccc(S(=O)(=O)O)c1 | -17.1% | –
Brc1c2ccccc2c(Br)c2ccccc12 | 2.73% [at 6.97 µM] | –
CC1(c2ccccc2)OC(C(=O)O)=CC1=O (stereo not given) | 1.17% [at 35.3 µM] | –
CN(C)c1ccc(/C=C/c2ccc([N+](=O)[O-])cc2)cc1 | -7.57% [at 6.97 µM] | –
Cc1cccc(Nc2ccccc2)c1 | -19.3% | –
CCCn1cnc2c1c(=O)n(CCCCC(C)=O)c(=O)n2C | 2.36% [at 35.3 µM] | –

SMILES | activity change, negative = cytotoxicity | Potency
CCCCCCc1ccc(-c2ccc(C#N)cc2)cc1 | -2.79% | –
CN(C)CCN(Cc1ccccc1)c1ccccn1 | -12.5% [at 35.3 µM] | –
C#Cc1cccc(Nc2ncnc3cc(OCCOC)c(OCCOC)cc23)c1 | -14.7% [at 35.3 µM] | –
C[C@H]1C[C@H]2[C@@H]3CCC4=CC(=O)C=C[C@]4(C)[C@@]3(Cl)[C@@H](O)C[C@]2(C)[C@@]1(O)C(=O)CO | -16.9% [at 35.3 µM] | –
NCCCN1CCOCC1 | 1.47% | –
C#CCN(C)CCCOc1ccc(Cl)cc1Cl | -10.7% [at 35.3 µM] | –
COc1cc(C(=O)OCCCN2CCCN(CCCOC(=O)c3cc(OC)c(OC)c(OC)c3)CC2)cc(OC)c1OC | -9.56% [at 35.3 µM] | –
CCCCCCCCCCCCN1CCCCCC1=O | -11.8% | –
COc1cc(Cl)ccc1Oc1ccc(Cl)cc1Cl | -4.32% | –
C=CC(=O)OCCOCCOCCOCCOC(=O)C=C | – | 43.2 µM (active)
Nc1ncn([C@H]2C[C@H](O)[C@@H](CO)O2)c(=O)n1 | -0.409% [at 35.3 µM] | –
CCCCC(CC)COC(=O)CCCCCCCCC(=O)OCC(CC)CCCC (stereo not given) | 5.13% | –
S=C([S-])NCCNC(=S)[S-].[Mn+2] | -4.56% | –
Cc1nn(C)c(Oc2ccccc2)c1/C=N/OCc1ccc(C(=O)OC(C)(C)C)cc1 | -19.6% | –
CCc1cc(C2=C(C(=O)O)N(c3ccccc3C(F)(F)F)S(=O)(=O)c3ccccc32)cc2c1OCO2 | -3.38% | –
